The sample as a whole holds a higher share of hits than the screen did.
Dicer processing: inhibitors of Dicer pre-microRNA processing, primary screen, biochemical, cat-ELCCA, chemiluminescence; z-score at 25 µM; hit rate 6% among 47,000; Endoribonuclease Dicer (Homo sapiens), Q9UPY3; cat-ELCCA pre-miR-21 Dicer processing; active compounds read high; AID 1347074, 2019; in the data active means z-score above about 3, passing the limit was not always enough;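 further: plate controls were vehicle for no effect and no enzyme for full effect; higher signal means more uncleaved substrate so more Dicer inhibition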
Starred values were filed as active, the others as inactive.

SMILES	Dicer processing
COc1cccc(N2C(=O)C3C4c5ccccc5C(c5ccccc54)C3C2=O)c1 (stereo not given)	3.7*
CCCCCOC(=O)C1=C(C)NC2=C(C(=O)CC(C)(C)C2)C1c1ccc(OCC)c(OC)c1 (stereo not given)	0.4
CCOC(=O)C1=C(N)Oc2ccc3ccccc3c2C1c1cccc(O)c1 (stereo not given)	3.53*
CCOc1ccc(-n2nc3cc(C)c(N)cc3n2)cc1	4.56*
CCc1nc(N)nc2c1C(=O)CC(C)(C)C2	-2.78
Cc1ccc(S(=O)(=O)NCc2ccccc2)cc1-c1nnc2c3ccccc3c(C)nn12	0.62
CCOC(=O)NC(=S)Nc1ccc(C(C)(C)C)cc1	5.1*
Cc1ccc(S(=O)(=O)NNC(=S)Nc2ccc(Cl)cc2)cc1	6.09*
CCCC(CCC)C(C(=O)O)C(=O)OCC (stereo not given)	0.76
COc1ccc2sc(C)[n+](CCC(=O)O)c2c1	-6.3
Cc1cc(C)n(CC(O)Cn2c(C)c(C)c3ccccc32)n1 (stereo not given)	0.55
Cn1c(=O)c2c(c3ccccc31)OC(=O)CC2c1ccco1 (stereo not given)	-1
O=C1CSCC(=O)N1c1ccc(Cl)cn1	-3.14
COc1ccc(Cl)cc1NS(=O)(=O)N(C)C	0.4
N#CC1=C2N=C(N)c3ccccc3N2C2=C(C(=O)CCC2)C1c1c(F)cccc1Cl (stereo not given)	0.45
CCOC(=O)Cc1nnc(NC(=O)Nc2ccccc2)s1	1.73
COC(=O)c1cccc(Nc2nc(-c3cccnc3)nc3ccccc23)c1	-1.26
Cc1onc(-c2ccccc2)c1C(=O)OCC(=O)c1ccccc1	2.01
CCOC(=O)c1sc(-c2ccccc2)nc1CSc1ccc(Cl)cc1	1.77
CCOC(=O)COc1ccc2c(=O)c(Oc3ccc(CC)cc3)c(C(F)(F)F)oc2c1	0.42
CCN(/C=C/c1nnnn1-c1ccc(Br)cc1)CC	-0.37
CCOC(=O)c1cc(S(=O)(=O)C(C)C)c(SC)s1	3.84*
COC(=O)C1=C(C)NC2=C(C(=O)CC(C)(C)C2)C1c1ccc(OCc2ccccc2)c(OC)c1 (stereo not given)	-0.7
CCCCOc1ccc(S(=O)(=O)NCc2ccco2)cc1	-0.66
COC(=O)Nc1c(-c2ccccc2)nc2ccccn12	-0.09
SMILES	Dicer processing
N[C@@H](Cc1ccc(O)c(O)c1)C(=O)O	5.04
CCOC(=O)c1cnc2cc(Cl)c(F)cc2c1N1CC(C)OC(C)C1 (stereo not given)	10.7*
Cc1nc(N2CCN(c3ccc(F)cc3)CC2)nc2c1C(=O)CCC2	-3.04
CCOC(=O)C(=O)N1c2ccccc2Sc2ccccc21	9.82
C/C(=N\NC(=O)c1ccc(Cl)cc1)c1ccccc1O	33.2*
CCCOC(=O)Cn1cnc2ccccc2c1=O	-0.21
Cc1cccc(N2C(=O)C3C4C=CC(C4)C3C2=O)n1 (stereo not given)	-0.23
Cc1ccccc1-c1ncc(-c2ccc(Br)cc2)o1	-1
CC(C)(C)c1ccc(C(=O)Nc2cccc3[nH]ccc23)cc1	35.7
N#C/C(=C\c1ccc(Cl)cc1)S(=O)(=O)Cc1ccco1	-0.03
Cc1ccc(OCC(=O)NNC(=S)NC(C)c2ccccc2)c2c1CCC2 (stereo not given)	-1.56
COC(=O)c1sc(N2C(=O)c3oc4ccccc4c(=O)c3C2c2ccco2)nc1C (stereo not given)	-0.22
Cc1ccc(C2Nn3c(nnc3-c3ccccc3)SC2C(=O)N2CCCCC2C)cc1 (stereo not given)	3*
NC(=O)CSc1nnc2n(Cc3ccccc3)c(=O)c3c(n12)-c1ccccc1CC31CCCCC1	2.96
CCOC(=O)C(C#N)Cc1c(C)c(C)c(C)c(C)c1C (stereo not given)	1
CCCn1c(CCC(=O)O)ccc1-c1cccs1	3.02*
CCCN(CCC)S(=O)(=O)c1ccc2c(c1)Cc1cc(S(=O)(=O)N(CCC)CCC)ccc1-2	0.7
CCOC(=O)c1oc2ccc(OC)cc2c1CSc1ccccn1	3.97*
CCNc1cc(NC(C)C)nc(Oc2ccc(OCC(=O)OC)nn2)n1	0.7
O=C(O)CSc1nc2ccccc2s1	-1.8
CS(=O)(=O)c1ccc2nc(NC(=O)CCCC(=O)O)sc2c1	0.15
O=C(CO/N=C/c1ccc(Cl)cc1Cl)NNC(=S)Nc1cc(Cl)ccc1Cl	5.62*
Cc1ccc(C)c(Oc2c(C(F)(F)F)oc3c(CN4CCOCC4)c(O)ccc3c2=O)c1	0.42
C=CCN1C(=O)C2(/C(=C(/O)c3ccc(OCC)cc3)C(=O)C(=O)N2CCOC)c2ccccc21 (stereo not given)	2.44
CCCCCSc1nnc2[nH]c(=O)cc(N)n12	4.47*
SMILES	Dicer processing
COC(=O)/C(=C/N(C)C)Sc1cc(C)c(Cl)cc1Cl	-0.75
COc1ccc(O)c(C2=NN3C(C2)c2cc(Br)ccc2OC3c2cccnc2)c1 (stereo not given)	3.11
CC(C)(O)C#Cc1ccc(/C=N/Nc2ccc(I)cc2)cc1	-0.48
COc1ccc(OCc2nnc3n2N=C(c2ccc(OC)cc2)CS3)cc1	5.17*
Cc1[nH]ccc(=O)c1OCc1ccc(Cl)cc1Cl	0.06
N#CCCN(C(=S)Nc1cccc(C(F)(F)F)c1)C1CCCCC1	-1.09
COC(=O)c1ccc(C(F)(F)C(F)(F)c2ccc(C(=O)OC)cc2)cc1	0.5
O=C1NC(c2ccc(OCc3ccccc3)cc2)Nc2sc3c(c21)CCCC3 (stereo not given)	3.59*
Clc1ccccc1OCc1nn2c(-c3ccccc3)nnc2s1	2.56
O=c1c2ccccc2cnn1Cc1ccccc1	2.66
Cc1cc2nc(NC3=NCN(Cc4ccc5c(c4)OCO5)CN3)nc(C)c2cc1C	3.21*
O=C(NC(=O)c1ccccc1N1CCCCC1)Nc1ccc(Cl)cc1	0.93
COc1cc(S(=O)(=O)N2CCC(C)CC2)ccc1Cl	-0.36
CC(C)OC(=O)Nc1cnccc1C(F)(F)F	-0.85
CC(C)(C)OC(=O)NCCN=Cc1ccc(Cl)cc1	-1.34
Cc1ccc(C(C)C)c(OCCSc2ncnc3nc[nH]c23)c1	-0.81
NC1=NC(c2ccccc2)n2c(nc3ccccc32)N1 (stereo not given)	2.18
O=C(O)c1nnn(-c2ccccc2Oc2ccc(Cl)cc2Cl)c1-c1ccccc1	1.8
CCOC(=O)CCc1ccc2c(c1)NC(c1cccc([N+](=O)[O-])c1)O2 (stereo not given)	-0.17
COC(=O)Oc1ccc2c(=O)c(Oc3cccc(C)c3)c(C(F)(F)F)oc2c1	0.81
O=C1CC(c2cccc(F)c2)c2c(n[nH]c2-c2ccccc2)N1 (stereo not given)	1.88
CSC(=NC#N)S/C=C/C(=O)c1cccc(Br)c1	-2.23
Cn1c(NCc2ccco2)nc2c1c(=O)n(CCc1ccccc1)c(=O)n2C	1.34
Cn1nnnc1SCC(=O)Nc1ccc(Br)cc1	0.55
Cc1cc(C)cc(OC(=O)c2ccc(Cl)c(Cl)c2)c1	1.47
CC(C)C[C@H](NC(=O)OC(C)(C)C)C(=O)OCc1ccc(CC(=O)O)cc1	3
O=C(NCc1ccco1)C1Sc2nnc(-c3ccccc3)n2NC1c1ccc(F)cc1 (stereo not given)	0.08
Cc1cc(N)n2nc(C)c(-c3ccc(Cl)cc3)c2n1	1.77
NC(Cc1c[nH]c2ccc(Br)cc12)C(=O)O (stereo not given)	-0.81
